32 compounds from PubChem BioAssay (NCATS) can be followed below.

Records with an inconclusive call do not appear. Values without a mark were called inactive. Active and inactive are the calls of the source. Calls come from the whole dose curve; as a rule, active = well fitted inhibition curve with a large enough effect; inconclusive = small, poorly fitted or top-dose-only effect; inactive = no such curve, though single readings can be large or run the other way.
% is set by controls: 0 for no effect and ±100 for the full control effect.

The test has as its system Zika virus NS2B-NS3 protease (linked construct). The test is described as follows: Primary screen NINDS Rhodamine qHTS for Zika virus inhibitors (AID 1347160). Note: nearly all actives have a fitted effect of over 55% in size. Particulars: purified NS2B-NS3 protease, Rhodamine110 substrate fluorescence; series mostly up to 57.1 µM; activity change, negative = inhibition: at the top concentration. The method in brief: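 Enzyme (25 nM, linked NS2B-NS3) was preincubated 15 min with compound in 10 mM Tris-HCl pH 8.0, 0.01% Tween 20. Rhodamine110 substrate (1.5 microM) was then added and fluorescence read at start and after 15 min.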
(qHTS replaces the single test concentration by a dilution series.)
As to `COc1ccc2c(OC)c3ccoc3nc2c1OC`, the “activity change, negative = inhibition” value was -13.2%.

With `COC(=O)C1=CO[C@@H](O[C@@H]2O[C@H](CO)[C@@H](O)[C@H](O)[C@H]2O)[C@H]2[C@@H]1CC(OC)O[C@@H]2C` (some centres not stated), the “activity change, negative = inhibition” value is -14.2% [at 33.1 µM].

For the compound `O=C(Nc1ccccc1)N1CCN(Cc2ccc3ccccc3n2)CC1`, the “activity change, negative = inhibition” value is 21.3%.

Regarding `CC(=O)O[C@@H]1CC(C)=C2[C@H]1[C@H](C)CC[C@H]2/C=C(\C)C(=O)O`, the “activity change, negative = inhibition” value is 0.228%.

In the case of `CC1CCC2(C(=O)O)CCC3(C)C(=CCC4C5(C)CCC(O)C(C)(CO)C5CCC43C)C2C1(C)O` (configuration not stated), the “activity change, negative = inhibition” value was -2.54% [at 33.1 µM].

For `CC1=CC(=O)[C@H]2C(C)(C)CCC[C@]2(C)[C@@]1(O)CO`, the “activity change, negative = inhibition” value is -6.86%.

Consider `C=C(C)C1Cc2cc(C(=O)OC3OC(CO)C(O)C(O)C3O)ccc2O1` (configuration not stated), for which the “activity change, negative = inhibition” value was -16.7% [at 33.1 µM].

With `Cc1cc(C)c(CNC(=O)c2cc(-c3ccc(CN4CCOCC4)cc3)cc3c2cnn3C2CCCC2)c(=O)[nH]1`, the “activity change, negative = inhibition” value was 14.5%.

As for `C=C1C(OC(=O)/C(C)=C\C)[C@@]23CCC4[C@@](C)(CCC[C@@]4(C)C(=O)O)C2CC[C@H]1C3OC(C)=O` (some centres not stated), the “activity change, negative = inhibition” value is -11.9% [at 33.1 µM].

On to `CC1CC[C@]2(C(=O)O)CC[C@]3(C(=O)O)C(=CCC4[C@@]5(C)CC[C@H](OC6OC(C)C(O)C(OC7OC(CO)C(O)C(O)C7O)C6O)C(C)(C)C5CC[C@]43C)C2C1C` (some centres not stated), for which the “activity change, negative = inhibition” value is -27.6% [at 15.1 µM].

For `COc1c2c(c(C)c3c1C(=O)OC3)OC1(C)CC(O)C34OC(OC)(CC(OC(C)=O)C3(C)C1C2)OC4(C)C` (configuration not stated), the “activity change, negative = inhibition” value is -21.2% [at 33.1 µM].

Regarding `C/C=C/C=C/[C@@H]1O[C@](O)([C@H](CC)C(=O)NC/C=C/C=C(\C)[C@@H](OC)[C@@H](C)C2OC(/C=C/C=C/C=C(\C)C(=O)c3c(O)cc[nH]c3=O)[C@H](O)[C@@H]2O)[C@H](O)[C@H](O)C1(C)C` (some centres not stated), the “outcome” value was “inactive [at 15.1 µM]”.

On to `C=C(C(=O)O)[C@@H]1CC[C@@]2(C)CC[C@H](O)[C@@]2(C(C)=O)C1`, for which the “activity change, negative = inhibition” value is 0.306%.

Consider `C(#Cc1nc2ncccc2nc1OCCN1CCCC1)c1ccccc1`, for which the “activity change, negative = inhibition” value is 22.9%.

As for `CC1=C2C3OC(=O)C(C)C3(O)CCC2(C)CCC1O` (configuration not stated), the “activity change, negative = inhibition” value is -44.3%.

In the case of `Cc1cc(N2CCN([C@@H]3CN[C@H](C(=O)N4CCSC4)C3)CC2)n(-c2ccccc2)n1`, the “activity change, negative = inhibition” value was -17.4%.

Consider `CC(=O)OC1/C(C)=C/C(=O)C(OC(C)=O)C(C)(C)/C=C/C(C)C(=O)C2(OC(C)=O)CC(C)C(OC(=O)c3ccccc3)C12` (configuration not stated), for which the “activity change, negative = inhibition” value was -0.121% [at 15.1 µM].

On to `C/C=C/C1=CC2=C(CO1)C(=O)C(C)(O)C(OC(=O)c1c(C)cc(OC)cc1O)C2` (configuration not stated), for which the “activity change, negative = inhibition” value was -4.67% [at 33.1 µM].

For the compound `C=CC1C(OC2OC(CO)C(O)C(O)C2O)OC=C2C(=O)N3C(C(=O)O)Cc4c([nH]c5ccccc45)C3CC21` (configuration not stated), the “outcome” value was “inactive [at 33.1 µM]”.

Take `CC1CCC2(CO)C(C(=O)O)=CCCC2C1(C)CCc1ccoc1` (configuration not stated): the “activity change, negative = inhibition” value was -13.3% [at 33.1 µM].

Take `C[C@@H]1O[C@@H](O[C@H]2[C@H](O[C@H]3[C@H](O[C@H]4CC[C@@]5(C)C(CC[C@]6(C)C5CC=C5[C@@H]7CC(C)(C)C[C@@H](O)[C@]7(C)CC[C@]56C)[C@@]4(C)CO)O[C@H](C(=O)O)[C@@H](O)[C@@H]3O)OC[C@H](O)[C@@H]2O)[C@H](O)[C@H](O)[C@H]1O` (some centres not stated): the “activity change, negative = inhibition” value was -1.95% [at 15.1 µM].

As to `O=C(CCc1nnc2n(Cc3ccc(Cl)cc3)c(=O)c3ccccc3n12)NCCC1=CCCCC1`, the outcome was inactive.

With `O=C1NC(=O)C(c2cn3c4c(cccc24)CCC3)C1c1c[nH]c2ccccc12` (configuration not stated), the “activity change, negative = inhibition” value is 14.1%.

`C=C1CCC2C(C)(C(=O)O)CCCC2(C)C1CC/C(=C\CO)CO` (configuration not stated): the “outcome” value is “inactive [at 33.1 µM]”.

With `C[C@@H]1CCC/C=C/[C@H]2CC(=O)C[C@@H]2[C@@H](O)/C=C/C(=O)O1`, the “activity change, negative = inhibition” value was -16.2%.

For the compound `CCCCOC(=O)NC(=O)C1c2ccccc2Oc2ccccc21`, the “activity change, negative = inhibition” value is -9.32%.

As for `C=C1CC[C@@H]2[C@](C)(CO[C@@H]3O[C@H](CO)[C@@H](O)[C@H](O)[C@H]3O)[C@H](O)CC[C@@]2(C)[C@@H]1C/C=C1/C(=O)OC[C@H]1O`, the “activity change, negative = inhibition” value was 4.88% [at 33.1 µM].

Regarding `CC1(O)CC(O)C2(O)C=COC(O[C@@H]3O[C@H](CO)[C@@H](O)[C@H](O)[C@H]3O)C12` (some centres not stated), the “activity change, negative = inhibition” value is -22.3% [at 33.1 µM].

With `CCCn1c(=O)c2[nH]c(-c3ccc(OCC(=O)O)cc3)nc2n(CCC)c1=O`, the outcome was inactive.

On to `CC1(C)CCCC2(C)C=C(C(=O)O)C(O)CC12` (configuration not stated), for which the “activity change, negative = inhibition” value was 14.2%.

`CC(=O)O[C@H]1[C@@H](O)[C@H](O[C@H]2[C@@H]3C=CO[C@@H](O[C@H]4O[C@@H](CO)[C@H](O)[C@@H](O)[C@@H]4O)[C@@H]3[C@@]3(CO)O[C@@H]23)O[C@@H](C)[C@@H]1OC(=O)/C=C/c1ccccc1`: the “activity change, negative = inhibition” value was 14.8% [at 15.1 µM].

As for `O=C(OCC1=CC(O)C2C=CO[C@@H](O[C@@H]3O[C@H](CO)[C@@H](O)[C@H](O)[C@H]3O)C12)c1ccccc1` (some centres not stated), the “activity change, negative = inhibition” value is -19.6% [at 33.1 µM].
